Calls of active or inactive are those of the source. Rule for the calls: active = hit-call score of the fitted dose curve at least 0.9, where 1 is the maximum; inactive = score below 0.9.
Experiments:
Settings in all cases: mRNA level, 48 h; actives raise or lower the signal
[1] = read-out: Bcl-2 (BID) gene, BID (gene 637); assay: LTEA_HepaRG_BID: Life Technologies and Expression Analysis (LTEA) Assay for Bcl-2 (BID) gene using HepaRG (AID 2283476)
In short: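 Differentiated HepaRG cells in serum-free induction medium were exposed in duplicate for 48 h to eight half-log concentrations up to 100 uM in 0.5% DMSO. BID mRNA was quantified by qRT-PCR, normalized to ACTB, GAPDH and POLR2A.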

[2] = read-out: Caspase-3 (Homo sapiens) (UniProt P42574); assay: LTEA_HepaRG_CASP3: Life Technologies and Expression Analysis (LTEA) Assay for cysteine-aspartic acid protease (CASP3) using HepaRG (AID 2283477)
In short: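 Transcript-level assay: CASP3 mRNA in human HepaRG after 48 h treatment, eight half-log concentrations from 100 uM in 0.5% DMSO, quantified by qRT-PCR.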

[3] = read-out: Cytochrome P450 (CYP24A1), CYP24A1 (gene 1591); assay: LTEA_HepaRG_CYP24A1: Life Technologies and Expression Analysis (LTEA) Assay for Cytochrome P450 (CYP24A1) using HepaRG (AID 2283478)
In short: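 Gene expression of CYP24A1 by TaqMan qRT-PCR in HepaRG after 48 h treatment, highest concentration 100 uM; activity fitted in both directions relative to DMSO vehicle.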

[4] = read-out: Cytochrome P450 (CYP1A2), CYP1A2 (gene 1544); assay: LTEA_HepaRG_CYP1A2: Life Technologies and Expression Analysis (LTEA) Assay for Cytochrome P450 (CYP1A2) using HepaRG (AID 2283479);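 for AC50: TaqMan qRT-PCR transcript level normalized to ACTB GAPDH and POLR2A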
In short: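 In duplicate wells, HepaRG cultures maintained in 0.5% DMSO were treated 48 h across an 8-point, half-log series topping at 100 uM; phenobarbital (1 mM) served as induction control. Expression was read by qRT-PCR.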

[5] = read-out: cysteine-aspartic acid protease (CASP8), CASP8 (gene 841); assay: LTEA_HepaRG_CASP8: Life Technologies and Expression Analysis (LTEA) Assay for cysteine-aspartic acid protease (CASP8) using HepaRG (AID 2283480)
In short: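 Differentiated HepaRG cells in serum-free induction medium, 48 h exposure, eight-point half-log series from 100 uM in 0.5% DMSO, duplicates. CASP8 mRNA by qRT-PCR, normalized to ACTB, GAPDH, POLR2A; bidirectional fit versus DMSO.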

[6] = read-out: Cytochrome P450 (CYP2B6), CYP2B6 (gene 1555); assay: LTEA_HepaRG_CYP2B6: Life Technologies and Expression Analysis (LTEA) Assay for Cytochrome P450 (CYP2B6) using HepaRG (AID 2283481)
In short: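 Human HepaRG, 48 h dosing, 0.5% DMSO vehicle, top dose 100 uM. CYP2B6 transcript by qRT-PCR, housekeeping-normalized, bidirectional curve fit.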

[7] = read-out: Cytochrome P450 2C19 (Homo sapiens) (UniProt P33261); assay: LTEA_HepaRG_CYP2C19: Life Technologies and Expression Analysis (LTEA) Assay for CYP2C19 using HepaRG (AID 2283482)
In short: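 Endpoint: CYP2C19 mRNA change, bidirectional fit vs 0.5% DMSO. Cells: HepaRG, 48 h exposure, eight-point series topping at 100 uM. Quantitation: qRT-PCR normalized to ACTB, GAPDH, POLR2A.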

[8] = read-out: CYP2C9 (gene 1559); assay: LTEA_HepaRG_CYP2C9: Life Technologies and Expression Analysis (LTEA) Assay for CYP2C9 using HepaRG (AID 2283484)
In short: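 Differentiated human HepaRG cells in serum-free induction medium were exposed 48 h to chemicals in 8-point half-log series from 100 uM (0.5% DMSO), in duplicate. CYP2C9 mRNA was measured by qRT-PCR, normalized to ACTB/GAPDH/POLR2A, with bidirectional fitting versus DMSO.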

[9] = read-out: CYP2E1 (gene 1571); assay: LTEA_HepaRG_CYP2E1: Life Technologies and Expression Analysis (LTEA) Assay for CYP2E1 using HepaRG (AID 2283485)
In short: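 HepaRG cells in serum-free induction medium exposed 48 h to test chemicals, 8 half-log concentrations up to 100 uM in 0.5% DMSO, duplicate. CYP2E1 mRNA by qRT-PCR, normalized to ACTB, GAPDH, POLR2A; bidirectional fit versus DMSO.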

[10] = read-out: CYP2C8 (gene 1558); assay: LTEA_HepaRG_CYP2C8: Life Technologies and Expression Analysis (LTEA) Assay for CYP2C8 using HepaRG (AID 2283483)
In short: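 Differentiated HepaRG cells in serum-free induction medium exposed 48 h in duplicate to 8 half-log concentrations from 100 uM in 0.5% DMSO. CYP2C8 mRNA by qRT-PCR normalized to ACTB, GAPDH, POLR2A; bidirectional fit versus DMSO.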

Measured: AC50

Chain of Cytochrome P450 2C19 (Homo sapiens) (P33261 whole entry, looked up): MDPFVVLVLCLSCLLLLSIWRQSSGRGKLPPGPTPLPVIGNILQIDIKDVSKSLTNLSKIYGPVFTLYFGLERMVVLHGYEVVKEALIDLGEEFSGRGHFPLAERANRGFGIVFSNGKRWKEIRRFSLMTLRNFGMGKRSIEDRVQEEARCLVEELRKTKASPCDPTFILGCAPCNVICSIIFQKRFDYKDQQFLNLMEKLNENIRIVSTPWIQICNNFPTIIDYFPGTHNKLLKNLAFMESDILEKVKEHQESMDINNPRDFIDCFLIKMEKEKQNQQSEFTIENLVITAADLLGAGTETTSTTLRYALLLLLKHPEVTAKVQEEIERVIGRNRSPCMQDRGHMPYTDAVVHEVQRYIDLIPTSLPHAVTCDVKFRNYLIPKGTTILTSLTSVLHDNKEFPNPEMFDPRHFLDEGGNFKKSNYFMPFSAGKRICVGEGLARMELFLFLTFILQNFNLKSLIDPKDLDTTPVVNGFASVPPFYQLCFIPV
Chain of Caspase-3 (Homo sapiens) (P42574 whole entry, looked up): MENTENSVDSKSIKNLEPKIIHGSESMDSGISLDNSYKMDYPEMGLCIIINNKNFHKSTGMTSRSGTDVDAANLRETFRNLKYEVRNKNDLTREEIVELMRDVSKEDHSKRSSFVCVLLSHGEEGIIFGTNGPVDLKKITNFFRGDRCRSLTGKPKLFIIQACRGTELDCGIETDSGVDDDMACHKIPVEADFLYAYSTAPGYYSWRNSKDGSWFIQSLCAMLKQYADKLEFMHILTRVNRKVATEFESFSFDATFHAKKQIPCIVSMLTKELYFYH

CC(C)(C)C(O)(CCc1ccc(Cl)cc1)Cn1cncn1 (stereo not drawn)
active: [4] 2.92 µM | [6] 91.4 µM | [7] 12.1 µM | [8] 85.9 µM | [9] 50 µM
inactive: [1] | [2] | [3] | [5]

[Cl-].[Cl-].[Hg+2]
active: [4] 50 µM
not listed: [10]
inactive: all other assays above

CCCCC(CC)COC(=O)c1ccc(C(=O)OCC(CC)CCCC)c(C(=O)OCC(CC)CCCC)c1 (stereo not drawn)
inactive: all assays above

CCCSC(=O)N(CCC)CCC
active: [6] 50 µM
inactive: all other assays above

CCOc1cccc(C2(N3CCN(c4ccccc4)CC3)CCC(C)CC2)c1 (stereo not drawn)
active: [4] 16.6 µM | [6] 30.8 µM
inactive: all other assays above

Cc1ccc(N)cc1
active: [6] 16.5 µM
not listed: [10]
inactive: all other assays above

CCC12COCN1COC2
inactive: all assays above

Clc1ccc(C(c2ccc(Cl)cc2)C(Cl)(Cl)Cl)cc1
active: [6] 1.14 µM | [7] 2.78 µM | [8] 0.549 µM | [9] 50 µM
not listed: [10]
inactive: all other assays above

c1ccc(NNc2ccccc2)cc1
active: [4] 32.7 µM | [6] 5.26 µM
not listed: [10]
inactive: all other assays above

CN(C)C(=O)Nc1ccc(Cl)cc1
active: [4] 55 µM | [6] 22.5 µM | [9] 50 µM
inactive: all other assays above

COC(=O)c1ccccc1N
inactive: all assays above

Clc1ccccc1Cl
not listed: [10]
inactive: all other assays above

C1=Cc2cccc3cccc1c23
active: [4] 24.9 µM | [6] 37.8 µM
not listed: [9] | [10]
inactive: all other assays above

O=C(N[C@H](c1ccccc1)[C@@H]1CN2CCC1CC2)c1c(Cl)ccc(C(F)(F)F)c1Cl
active: [2] 70 µM | [4] 84.6 µM | [5] 73.7 µM | [6] 42 µM | [7] 75.2 µM | [8] 69.5 µM | [9] 44.5 µM
inactive: [1] | [3] | [10]

[O-][Cl+]O
not listed: [10]
inactive: all other assays above

Cc1ccc(N=C=O)cc1N=C=O
active: [8] 50 µM | [9] 31.1 µM
not listed: [10]
inactive: all other assays above

CC(C)(C)OOC(C)(C)CCC(C)(C)OOC(C)(C)C
inactive: [3] | [4] | [6] | [7] | [8] | [9]

C=CCc1ccc2c(c1)OCO2
active: [6] 18.4 µM
not listed: [10]
inactive: all other assays above

N#CC(Br)Br
not listed: [10]
inactive: all other assays above

CN(C)[C@@H]1C(=O)C(C(N)=O)=C(O)[C@@]2(O)C(=O)C3=C(O)c4c(O)cccc4[C@@](C)(O)[C@H]3C[C@@H]12
not listed: [4] | [8]
inactive: all other assays above

CCCCOC(=O)c1ccccc1C(=O)OCc1ccccc1
active: [4] 15.5 µM
not listed: [10]
inactive: all other assays above

CC(C)(OOC(C)(C)c1ccccc1)c1ccccc1
active: [6] 7.24 µM | [7] 30 µM | [9] 35.1 µM
not listed: [10]
inactive: all other assays above

Clc1ccc(C(c2ccc(Cl)cc2)C(Cl)Cl)cc1
active: [6] 2.87 µM | [7] 7.66 µM | [9] 52.5 µM
not listed: [10]
inactive: all other assays above

c1ccc(C2CO2)cc1 (stereo not drawn)
not listed: [10]
inactive: all other assays above

O=C(O)C1C2CCC(O2)C1C(=O)O (stereo not drawn)
inactive: [1] | [2] | [3]
active: [4] 50 µM | [6] 77.7 µM | [7] 82 µM | [10] 58.9 µM | [8] 86.7 µM | [9] 45.4 µM

OCCCl
active: [6] 50 µM
not listed: [10]
inactive: all other assays above

CNC(=O)Oc1cccc2c1OC(C)(C)C2
active: [6] 3.94 µM | [7] 17.4 µM | [9] 23.7 µM
not listed: [10]
inactive: all other assays above

Oc1ccccc1Cl
not listed: [10]
inactive: all other assays above

CCCCCCCCOC(=O)c1ccc(C(=O)OCCCCCCCC)c(C(=O)OCCCCCCCC)c1
active: [4] 50.5 µM | [6] 22.4 µM
not listed: [10]
inactive: all other assays above

O=Cc1ccco1
not listed: [6] | [10]
inactive: all other assays above

c1ccc2c(c1)-c1cccc3cccc-2c13
active: [4] 50 µM | [6] 5.03 µM | [7] 9.15 µM | [9] 34.6 µM
not listed: [10]
inactive: all other assays above

O=C(Oc1ccc(Br)cc1)N1CCN2CCC1CC2
active: [4] 66.7 µM | [6] 6.42 µM | [7] 15.2 µM | [9] 63.8 µM
not listed: [10]
inactive: all other assays above

Nc1ccc([N+](=O)[O-])cc1
active: [4] 39.3 µM
not listed: [10]
inactive: all other assays above

CC(C)COC(=O)c1ccccc1C(=O)OCC(C)C
active: [4] 32.5 µM
not listed: [10]
inactive: all other assays above

Cc1cc(N=Nc2ccccc2C)ccc1N
inactive: [2] | [3] | [5]
active: [4] 31.4 µM | [6] 5.08 µM | [7] 4.72 µM | [8] 4.8 µM | [9] 12.8 µM

Brc1ccc(Oc2ccccc2)cc1
active: [6] 78.1 µM
not listed: [10]
inactive: all other assays above

C[C@]12C=CC3=C4CCC(=O)C=C4CC[C@H]3[C@@H]1CC[C@@H]2O
inactive: [1] | [2] | [4] | [5]
active: [7] 65.3 µM | [8] 50 µM

CCN(CC)N=O
not listed: [3] | [10]
inactive: all other assays above

Cc1ccc([N+](=O)[O-])cc1
active: [6] 0.744 µM | [7] 1.87 µM | [9] 20.2 µM
not listed: [10]
inactive: all other assays above

CC(C)N(Cc1ccccc1)C(=O)C(C)(C)C
active: [6] 2.31 µM | [7] 11.1 µM | [9] 19.6 µM
not listed: [10]
inactive: all other assays above

O=C(Nc1ccccc1)c1ccccc1I
active: [4] 10.4 µM | [6] 11.1 µM | [8] 50 µM | [9] 32 µM
not listed: [10]
inactive: all other assays above

Nc1ccc(Cl)cc1N
inactive: [1] | [2] | [3] | [5]
active: [4] 0.811 µM | [6] 21.6 µM | [7] 28.6 µM | [8] 24.6 µM | [9] 19.5 µM

OCCCBr
active: [6] 40.8 µM
not listed: [10]
inactive: all other assays above

From PubChem BioAssay (EPA / NIEHS)
